Source: PubChem BioAssay (National Center for Advancing Translational Sciences (NCATS))
A selection: hits, their analogues and other compounds. The true share with any hit is near 19%.
DT40 TDP1 CPT = growth inhibition of DT40 Tdp1-/-;hTDP1 cells with camptothecin (screen for TDP1 inhibitors). Potency, µM (highest dose often 46.2 µM), usual class: inhibitors. chicken DT40 Tdp1-/-;hTDP1 cells + 20 nM CPT, ATP luminescence, 48 h. 420,000 compounds, 12% hits; further: nearly all actives have a fitted effect of over 55% in size
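Chicken DT40 Tdp1-/- cells stably complemented with human TDP1 were seeded at 400 cells/well in medium containing 20 nM camptothecin, exposed to pin-transferred compounds, and grown at 37 °C for at least 48 hr. Viability was read as ATP luminescence.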
Chronic BCR inh = inhibitors of chronic active B-cell receptor signaling; ABC-DLBCL IkBa-CBG/CBR reporter, luminescence ratio, 4 h; Potency, µM (series often up to 46.1 µM), actives largely listed as inhibitors; 340,000 compounds, 0.05% hits; active means well fitted inhibition curve with a large enough effect in the signal ratio, with a control signal flat, not every such curve was filed as active; inconclusive means small, poorly fitted or top-dose-only effect, or effect the other way, or a change in a side signal; the % refers to the signal ratio
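Concentration-response series (up to 46 uM) were applied to TMD8 dual-reporter cells for 4 h at 37C with doxycycline. Green/red ratio, after filter-overlap correction, defined %Activity; red signal alone was normalised to basal cells and zero luminescence.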
IL1B secr inh = inhibitors of inflammasome signaling (IL-1 beta secretion) | THP-1 LPS/ATP IL-1B secretion, AlphaLISA, 16 h; hits give low values | activity change, % at 57.5 µM | 360,000 compounds, 4.7% hits | AID 743279; in the data active means activity change below about -50%; inconclusive means mostly about -30% to -49%
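Secreted IL-1B measured by AlphaLISA bead assay after 16 h compound exposure of THP-1 cells; compounds (final up to 57.5 uM) added 1 h before LPS (250 ng/mL) and ATP (1.25 mM) stimulation; lower signal means less secretion.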
DT40 TDP1 no CPT = qHTS for Inhibitors of human tyrosyl-DNA phosphodiesterase 1 (TDP1): qHTS in cells in absence of CPT. 420,000 compounds, 15% hits. DT40 Tdp1-/- hTDP1 cells, no CPT, ATP luminescence, 48 h. AID 686978, 2013. Potency, µM (top dose mostly 46.2 µM), most hits filed as inhibitors; further: nearly all actives have a fitted effect of over 55% in size
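Camptothecin absent (DMSO only). Human TDP1-complemented DT40 knockout cells, 400 cells/well, 37 °C for minimum 48 hr; ATP measured via CellTiter-Glo, 30 min dark incubation, luminescence.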
SW480 rereplic = induces DNA re-replication in SW480 colon adenocarcinoma cells | SW480 DNA re-replication, Hoechst DNA content imaging, 48 h | Potency, µM (highest dose often 46.1 µM), usual class: activators | 340,000 compounds, 1.8% hits; further: nearly all actives have a fitted effect of over 55% in size
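Readout is total intensity of Hoechst-stained nuclei, excited at 405 nm and collected at 500-530 nm. Compound treatment lasted 48 hr at 37 C in 5% CO2 before staining.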
MCF10A rereplic = inducers of DNA re-replication in MCF 10A breast cells. MCF 10A DNA re-replication, Hoechst nuclear intensity, 48 h. Potency, µM (top dose mostly 46.1 µM), most hits filed as activators. 350,000 compounds, 2.9% hits. AID 624296; further: nearly all actives have a fitted effect of over 50% in size
Numbers stand for hits; - = inactive; ? = inconclusive; . = no result given; [ ] = another dose, or the depositor's remark. Unless noted, the call rests on the fitted dose curve; in most records, active means well fitted curve in the direction sought with a large enough effect; inconclusive means small, poorly fitted or top-dose-only effect, or another doubt; inactive means no such curve, though single readings can be large; an effect the other way counts as inactive or inconclusive.

SMILES	DT40 TDP1 CPT	Chronic BCR inh	IL1B secr inh	DT40 TDP1 no CPT	SW480 rereplic	MCF10A rereplic
CCc1ccccc1NC(=O)c1cc(S(=O)(=O)N2CCc3ccccc32)cn1C	-	-	-	-	-	-
CC(C)(C)c1ccc(C(=O)C2CCCN(C(=O)CCn3cncn3)C2)cc1 (configuration not stated)	?	-	-	?	?	-
O=C(/C=C/c1cccc(Br)c1)c1ccc2c(c1)OCO2	?	?	-104.0	?	?	?
COc1ccc(N(CC(=O)NCCc2ccccc2)S(=O)(=O)c2ccccc2)c(OC)c1	21µM	.	.	21µM	.	.
COc1ccc(CNC(=O)C(=O)NCCC2CCCCN2S(=O)(=O)c2ccc(C)cc2)cc1 (configuration not stated)	16µM	-	-	26µM	-	-
COc1cc(Cn2c3ccc(NC(=O)CCc4ccc(O)cc4)cc3c(=O)n2C)ccc1F	?	.	-	21µM	.	.
CCOC(=O)C1CCN(C2CCN(C(=O)c3oc4c(C)c(C)ccc4c3C)CC2)CC1	?	-	?	-	-	?
CCn1cc(/C=C(\NC(=O)c2cc(OC)c(OC)c(OC)c2)C(=O)NCCCn2ccnc2)c2ccccc21	-	.	.	?	.	.
CCOC(=O)c1sc(NC(=O)Nc2ccc(Cl)cc2)cc1C	5.8µM	?	-103	3.7µM	-	?
Cc1ccc2ccccc2c1C(O)c1ncc(-c2ccccc2Cl)[nH]1 (configuration not stated)	26µM	.	-	?	.	.
NNC(=O)c1ccc(Cn2cc(Br)cn2)o1	-	?	-	-	-	-
CC(C)c1ccc(NC(=O)c2ccc(F)c(S(=O)(=O)N3CCc4ccccc43)c2)cc1	5.2µM	-	.	7.3µM	.	.
CCc1oc(C(=O)O)cc1CN(CC)CC	-	.	-	-	-	-
CCOc1ccccc1C(=O)NC1CCN(Cc2ccccc2)CC1	-	-	-	-	-	-
O=S(=O)(Nc1ncccn1)c1ccc(NC(=S)N2CCN(Cc3ccc(F)cc3Cl)CC2)cc1	-	-	-	-	-	-
COc1cccc(Cn2c(=O)c(-c3cccs3)nc3cnc(N4CCN(C)CC4)nc32)c1	-	.	.	-	.	.
Cc1sc2nc(CN3CCOCC3)nc(Cl)c2c1C	-	-	-96	-	-	?
CC(=O)N1CCC2(CCCN(c3ccccn3)C2)CC1	?	.	.	-	.	.
CCOc1ccccc1CN1CCC(Oc2ccc(C(=O)NCc3ccccn3)cc2)CC1	?	-	-	?	?	?
Cn1c(=O)c2c(SCC(=O)Nc3nccs3)nc(C3CC3)nc2n(C)c1=O	23.1µM	?	-	18.4µM	-	-
N#CC1(c2ccccc2)CCN(S(=O)(=O)c2ccc(OC(F)(F)F)cc2)CC1	-	-	-	14.6µM	-	-
C/C(=N\Nc1nc(N2CCCCCC2)nc(N2CCCCCC2)n1)c1ccccc1	?	-	-	?	-	-
COc1ccc(S(=O)(=O)N2CCCCCC2)cc1C(=O)NCc1ccc(C)cc1	?	-	-	?	-	-
CCC(=O)NC(=S)Nc1ccc(NC(=O)COc2ccc(Cl)c(C)c2)cc1	13µM	-	-	16µM	-	-
Cc1ccc2nc(N(CCCN(C)C)C(=O)c3ccc(S(=O)(=O)N4CCc5ccccc5C4)cc3)sc2c1	5.2µM	-	-96	5.8µM	?	5.2µM
C=C(C)CNC(=S)NNC(=O)c1ccco1	-	?	-	-	1.84µM	16.4µM
Cc1nc2ccc(S(=O)(=O)N(CC(=O)Nc3cccc(Cl)c3)Cc3ccccc3)cc2s1	?	.	.	16.4µM	.	.
CCCCCNS(=O)(=O)c1cc2c3c(c1)CCC(=O)N3CCC2	?	-	-	-	-	-
CCSC1(SCC)N=C(N)C2(C#N)C(c3ccc(F)cc3)C12C#N (configuration not stated)	?	-	-109	21µM	-[9.22 µM]	?
COc1cccc(C(C)NC(=O)Nc2ccccc2Cl)c1 (configuration not stated)	20.6µM	-	-	?	-	-
